# HP1b chromo inh: HP1-beta chromodomain-methylated histone interaction inhibition; AlphaScreen HP1-beta / biotin-H3K9me3 peptide binding; AID 540317; 0.56% of 390,000 active; Potency, µM (top dose mostly 114 µM), most hits filed as inhibitors; further: nearly all actives have a fitted effect of over 70% in size
#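 HP1-beta protein (50 nM final) preincubated 30 min at room temperature with biotinylated H3(1-18)K9me3 peptide (50 nM) in PBS pH 7.4, 0.01% Tween-20, then compound added for 30 min. AlphaScreen streptavidin donor/nickel chelate acceptor beads (10 ug/mL final), 30 min dark, luminescence read.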
# PLK1 PBD inh: inhibitors of human PLK1 polo-box domain binding; Plk1 PBD binding of FITC phosphopeptide, fluorescence polarization; P53350; Potency, µM, most hits filed as inhibitors; 2.8% of 360,000 active; further: series mostly up to about 57 µM; nearly all actives have a fitted effect of over 65% in size
# Target sequence (P53350 whole entry, looked up, the tested form may be a part): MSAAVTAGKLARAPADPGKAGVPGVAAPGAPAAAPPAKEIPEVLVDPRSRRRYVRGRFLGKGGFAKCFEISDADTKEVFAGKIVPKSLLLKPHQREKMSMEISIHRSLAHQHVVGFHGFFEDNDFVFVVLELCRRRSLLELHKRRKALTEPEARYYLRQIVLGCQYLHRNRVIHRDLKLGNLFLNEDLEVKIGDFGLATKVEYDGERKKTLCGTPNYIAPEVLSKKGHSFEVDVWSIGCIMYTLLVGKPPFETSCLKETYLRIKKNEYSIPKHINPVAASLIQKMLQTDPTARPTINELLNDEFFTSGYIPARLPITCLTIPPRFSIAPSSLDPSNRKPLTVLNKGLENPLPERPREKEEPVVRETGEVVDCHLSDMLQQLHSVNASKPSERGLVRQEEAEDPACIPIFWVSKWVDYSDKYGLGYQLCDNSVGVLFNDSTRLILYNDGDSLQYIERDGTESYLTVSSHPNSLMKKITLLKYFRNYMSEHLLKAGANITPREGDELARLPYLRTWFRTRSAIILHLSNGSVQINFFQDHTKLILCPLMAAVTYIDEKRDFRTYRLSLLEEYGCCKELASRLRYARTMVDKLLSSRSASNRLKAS
# JMJD2A Tudor: blocks the human JMJD2A Tudor domain; O75164; AlphaScreen JMJD2A-Tudor / H3K4me3 peptide binding; Potency, µM (doses to about 114 µM), hits mostly inhibitors; 4.4% of 390,000 active; AID 504339; further: nearly all actives have a fitted effect of over 50% in size
# KAT2A inh: GCN5L2 (KAT2A) acetyltransferase inhibition | Q92830 | GCN5L2 HAT assay, ThioGlo1 CoA-SH fluorescence | Potency, µM (doses to about 58.9 µM), hits mostly inhibitors | 0.21% of 390,000 active
#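 Preincubate 20nM GCN5L2 with compound 15 min, RT → add 50uM ThioGlo1 + 75uM H3(1-25) + 70uM acetyl-CoA → read fluorescence 0 and 20 min. Primary qHTS; fluorescent artifacts likely.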
# BAZ2B block: inhibitors of human BAZ2B bromodomain. 4.4% of 360,000 active. AID 504333. AlphaScreen BAZ2B-H3K14Ac peptide displacement. Potency, µM (titrated, usually from 114 µM), hits mostly inhibitors; further: nearly all actives have a fitted effect of over 60% in size
#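 AlphaScreen displacement of biotin-H3(5-23)K14Ac peptide (50 nM final) from BAZ2B (50 nM final) in PBS pH 7.4, 0.01% Tween-20; complex preformed 30 min RT, then compounds (top 110 uM) 30 min RT, beads 20 min dark.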
# PI5P4K alpha inh: inhibitors of human PI5P4K alpha. PI5P4Kalpha enzyme, ADP-Glo luminescence, 60 min; hits give low values. AID 652105. max response, %. P48426. 1.2% of 330,000 active; active means max response of -50% or lower; inconclusive means between -30% and -50%; inactive means -30% or higher; further: value at the top dose of about 77 µM
#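 Compounds were pin-transferred onto PI5P4Kalpha and substrate in HEPES pH 7.4 buffer with EGTA, CHAPS and 5% DMSO. ATP (5 microM final) started the reaction, which ran 60 minutes at room temperature before ADP-Glo detection.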
# A number is an active result; 0 = inactive; ? = inconclusive; - = not tested or not shown; [ ] = another dose, or the depositor's remark. Only some compounds are listed: those with a hit (about 7% of all), similar ones and a draw of the others. Unless noted, the call rests on the fitted dose curve; in most records, active means well fitted curve in the direction sought with a large enough effect; inconclusive means small, poorly fitted or top-dose-only effect, or another doubt; inactive means no such curve, though single readings can be large; an effect the other way counts as inactive or inconclusive.
SMILES,HP1b chromo inh,PLK1 PBD inh,JMJD2A Tudor,KAT2A inh,BAZ2B block,PI5P4K alpha inh
CN1CCN(c2cc(-c3ccccc3C(F)(F)F)ncn2)CC1,-,-,-,0,-,-
Cc1ccc(SCC(=O)NNC(=O)c2ccccc2)c(C)c1,0,0,0,0,0,0
CCN1CCN(CCCN(Cc2ccco2)C(=S)Nc2cc(Cl)ccc2C)CC1,0,24µM,0,0,0,0
CCC(CC)c1nnc(NC(=O)C2CC(=O)N(CCc3ccc(F)cc3)C2)s1 (centres undefined),?,24µM,0,0,?,0
Cc1cccc(N=C2NC(=O)S/C2=C\c2ccco2)c1,0,0,40µM,0,?,?
O=C(O)Cn1c(P(=O)(O)c2ccccc2)nc2ccccc21,0,0,35µM,0,?,0
N#CCCn1nnc2ccccc21,0,0,0,0,0,0
Cc1cccc(N=C2NC(=O)/C(=C/C=C/c3ccco3)S2)c1,?,?,18µM,0,35µM,-67
CCOC(=O)C1=C(C)NC(=O)NC1C (centres undefined),0,0,0,0,0,-
COc1ccc2nc(NNC(=O)c3cc(=O)c4ccccc4o3)sc2c1,?,0,56µM,0,50µM,-76
COc1cccc(/C=N/NC(=O)c2c(C)nc3ccc(Cl)cn23)c1O,0,0,56.2µM,0,8.91µM,0
CC1(C)OC(=O)N(CC(=O)Nc2cccc(C(F)(F)F)c2)C1(C)O (centres undefined),0,0,0,0,0,0
CCCC[C@@H]1C=C(C(=O)O)[C@H](c2ccc(Cl)c(Cl)c2)N1S(=O)(=O)c1ccc(C)cc1,0,29.9µM,0,?,-,0
Cc1ccc(-n2c(Cc3cccn3C)nnc2SCC(=O)NCc2ccc3c(c2)OCO3)cc1,0,0,?,0,50.1µM,-
O=C(c1ccc2[nH]c3c(c2c1)CCCC3)N1CCN(c2ccc(F)cc2)CC1,?,0,31.6µM,0,39.8µM,0
CC(C)Cn1cc(NC(=O)NCc2ccccc2)c2ccccc2c1=O,0,-,0,0,0,-
Nc1c(C(=O)O)ccc2c1C(=O)c1ccccc1C2=O,?,0,?,0,35µM,-69
Cc1ccc(NC(=O)NC2=NN(c3ccccc3)C(=O)/C2=C2/CCCN2C)cc1,0,0,0,0,0,0
COc1ccccc1NCCC(=O)O,0,0,0[11.4 µM],0,0,0
CC(CN1CCN(C/C=C/c2ccccc2)CC1)c1ccccc1 (centres undefined),0,0,12.6µM,0,?,0
O=C(NCCO)C(=O)Nc1cc2c3c(c1)CC(=O)N3CCC2,0,0,0,0,0,0
COc1ccc(NC(=O)Cn2c(=O)n(CCc3ccccc3)c(=O)c3ccccc32)cc1,0,-,0,0,0,-
CCOC(=O)N1CCC(N2CCN(S(=O)(=O)c3ccc4ccccc4c3)CC2)CC1,?,0,0.891µM,0[0.501 µM],?,-
CCOc1cc(C(=O)N(CC)CC(=O)Nc2c(F)cccc2F)ccc1OCC(=O)N1CCOCC1,0,0,0,0,0,0
O=C(NC1CCCCC1)N(Cc1cc2cc3c(cc2[nH]c1=O)OCCO3)C1CCCCC1,0,0,0,0,0,-
SMILES,HP1b chromo inh,PLK1 PBD inh,JMJD2A Tudor,KAT2A inh,BAZ2B block,PI5P4K alpha inh
c1cc2c(cc1CNc1ccc(N3CCOCC3)cc1)OCO2,?,-,50µM,0,-,-
Cc1nn(-c2ccccc2)c(C)c1NC(=O)COC(=O)CC(C)c1ccccc1 (centres undefined),0,0,16µM,0,0,0
Cc1cc(C)n(-c2nnc(C)n2/N=C/c2ccccc2O)n1,0,0,7.94µM,0,0,0
Cc1cc(C)c(NC(=S)N(CCN2CCCCC2)Cc2ccco2)c(C)c1,0,21µM,0,0,0,0
COc1cc2c(cc1OC)-c1cc(Nc3ccc(N(C)C)cc3)nc(=O)n1CC2,0,0,?,0,?,?
COc1cccc(NC(=O)c2ccnc(N3CCC(C(=O)NCc4cc(OC)ccc4OC)CC3)c2)c1,0,0,0,0,0,0
COc1ccccc1Cn1[nH]nnc1=S,?,23.8µM,15.8µM,?,0,?
COC(=O)C1=C(C)N(Cc2ccccc2)C(=NCCc2c[nH]c3ccccc23)N[C@H]1c1cccc(F)c1,0,0,?,0,-,0
Cc1ccc(COc2cccc(/C=N/NC(=O)c3nnn(-c4nonc4N)c3C)c2)cc1,0,0,0,0,0,0
O=C(NCCCn1cccn1)C1CCC(=O)N(Cc2ccccc2F)C1 (centres undefined),0,0,0,0,0,0
FC(F)(F)c1cc(Cl)c2nnc(-c3cccnc3)n2c1,0,0,0,0,0,0
CCOC(=O)C1CCCN(S(=O)(=O)c2cc(C(=O)OC)n(C)c2)C1 (centres undefined),0,0,0,0,0,0
COc1ccc2c(C#N)c3ccccn3c2c1,0,0,0,0,0,0
O=C1c2ccccc2C(=O)N1CC#CCN1CCN(C(c2ccccc2)c2ccccc2)CC1,0,0,?,0,50.1µM,0
CCCCC[C@H](C)N1C[C@@H](COCc2ccccc2)Oc2cc(N3CCC[C@@H]3COC)ccc2S1(=O)=O,-,0,-,-,-,0
CC(=O)NCCNc1ncnc2ccc(-c3ccccc3C(F)(F)F)cc12,-,-,-,0,-,-
CCOC(=O)CC(=O)c1[nH]c(C)c(C(=O)OCC)c1C,0,0,0,0,79µM,0
CCc1ccc(NC(=O)c2ccc(Cn3nc(N4CCN(c5ccccc5)CC4)ccc3=O)o2)cc1,0,-,?,0,50µM,-
CCOC(=O)CN1C(=O)S/C(=C/c2ccc(OCc3ccc(C(=O)O)cc3)cc2)C1=O,0,?,?,?,50µM,0
CCN(CC(=O)Nc1c(F)cccc1F)C(=O)c1ccc2c(c1)NC(=O)C(C)S2 (centres undefined),0,0,0,0,0,0
Cc1ccc(C)c(N(C(=O)c2snc(C(N)=O)c2N)C(C(=O)NCC2CCCO2)c2cccs2)c1 (centres undefined),0,30µM,11µM,0,0,0
Clc1ccc(-c2nc3cc(CN4CCCCC4)ccc3o2)cc1,0,0,0,0,0,0
O=C1C=CC(=O)c2c(O)c(CO)c(CO)c(O)c21,3.2µM,9.5µM,2.2µM,-,-,-89
COc1ccc(OC)c(S(=O)(=O)N/N=C\c2c[nH]c3ccccc23)c1,0,0,0,0,0,0
CCOCCCn1c(=S)[nH]c2cc(C(=O)N3CCN(C)CC3)ccc2c1=O,0,0,22.4µM,0,?,0
COC(=O)c1ccc(COc2ccc(/C=N/Nc3cccc(C(=O)O)c3)cc2)cc1,?,?,56µM,0,?,0
O=C(NCCCn1ccnc1)c1ccc2nccnc2c1,0,0,0,0,50.1µM,0

# Source: PubChem BioAssay
